Test results reported in the supplement of paper PMC10338343.
± gives the standard deviation.

The sequences below were run on MILI (PIWIL2) piRISC loaded with L1MC piRNA (26 nt) (assay: pre-steady-state target cleavage rate (min^-1); guide: L1MC piRNA 5'p-UAACUAAAUACUAUGCAAGCUGUAGG; MIWI and MILI are mouse PIWI proteins and EfPiwi is from a freshwater sponge; tags in brackets are library labels; higher = faster piRNA-guided slicing of the target). Conditions: auxiliary factor: 500 nM mouse GTSF1.
Outline: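 Sequencing of uncleaved targets, normalised to depth and to weakly complementary targets, was the readout of this Cleave-'n-Seq assay. A transcribed, DNA-blocked target RNA library (0.1 nM) was mixed with 1 nM active affinity-purified piRISC carrying one synthetic guide, with or without 500 nM GTSF1 partner protein, in HEPES–potassium acetate buffer at 33 °C for 0–8 or 0–960 min. Three trials were pooled, k3 was capped at 0.0001 min^-1, and a burst-and-steady-state fit gave the pre-steady-state cleavage rate.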

Sequence	pre-steady-state target cleavage rate
UCCUGGAUGUCGAACCAUAGAAUUUUGUUA	0.251 ± 0.13
UCCUGGUACAGCUUGCUAAGUAUUUAGAAA	0.0132 ± 0.0056
UCCUGGAUCAGCUUGGUAAGUAUUUAGUAA	0.0371 ± 0.011
UCCUGGUAGAGCUUGCAUAGUAUUUUCAAA	0.00621 ± 0.0031
UCCUGGAUGUCGAUGCAAUAGUAUUUAGUUA	0.00497 ± 0.0023
UCCUGGUUGUGCUUGCAUAGUAUUUUCAAA	0.00513 ± 0.005
UCCUGGAUGUCCUUGCAUAGUAUUAAGAUA	0.00928 ± 0.0043
UCCUGGAACAGCUUGCAAAGUAUUUUGUUA	0.0942 ± 0.021
UCCUGGAUGUGCUUGCAUUGAAUUUAGUUA	0.00465 ± 0.0038
UCCUGGAUCAGCUUGCUAAGUAUUUACAAA	0.0261 ± 0.0085
UCCUGGAUCAGCUUGCUAAGUAUUUAGUAA	0.0344 ± 0.01
UCCUGGAUCUGCUUGCAUAGUAUUUACAAA	0.104 ± 0.022
UCCUGGAUGUCGAUGCCAUAGUAUUUAGUUA	0.00491 ± 0.0034
UCCUGGAACAGCAACCAUAGUAUUUAGUAA	0.143 ± 0.019
UCCUGGAUGUCCUUGCAAUCUAUUUAGUUA	0.00463 ± 0.0037
UCCUGGAACAGCUUGCAUUCUAUUUAGUUA	0.0609 ± 0.014
UCCUGGAUGUCGAAGCAUAGUAUAAAGUUA	0.0127 ± 0.0053
UCCUGGAACUGCUUGCAUAGAAUUUAGUUA	0.0556 ± 0.013

Sequence	pre-steady-state target cleavage rate
UCCUGGAUGUGCAUGCAUAGAAUUUAGUUA	0.00714 ± 0.0044
UCCUGGAUCAGCUUCCAUAGUAAUUAGUUA	0.00494 ± 0.004
UCCUGGAUGACCUUGCAUAGUAUUUAGUAA	0.152 ± 0.019
UCCUGGAUCAGCUUGCAUGUAUUUAGUUA	0.041 ± 0.0073
UCCUGGAACAGCUUGCAUAGUAUUUACUAA	0.0459 ± 0.013
UCCUGGAACAGCUUGCAUAGUUUUUUCAAA	0.00594 ± 0.0037
UCCUGGAUCAGCUUGCAUAGAAAUUAGUUA	0.0245 ± 0.0096
UCCUGGAUGAGCUUGCAUAGUAUUAAGUAA	0.0732 ± 0.021
UCCUGGUACAGCUUGCUUAGUAUUUUGUUA	0.0736 ± 0.021
UCCUGGAUGUCGAAGCAUAGUAUUUAGGUA	0.00926 ± 0.0047
UCCUGGAUGUGCAAGCAUAGUAUUUAGUAA	0.0583 ± 0.013
UCCUGGAUGUCGUUGCAUAGUAUUUUGUUA	0.194 ± 0.044
UCCUGGAUGACCUUGCAUAGAAUUUAGUUA	0.023 ± 0.012
UCCUCCUACAGCUUGCAUAGUAAUUACUUA	0.0937 ± 0.025
UCCUGGAUGUGCUUGCAUAGUAAAAAGUUA	0.0196 ± 0.0079
UCCUCCUACAGCUUGCAUAUGUAUUUAGUUA	0.0106 ± 0.0057
UCCUGGAUGAGCUUGCAUAGUAUAUUAGUUA	0.158 ± 0.017
